# Source: PubChem
# Hits are enriched below; roughly 19% of the tested compounds scored in any of these assays.
# DT40 TDP1 CPT = growth inhibition of DT40 Tdp1-/-;hTDP1 cells with camptothecin (screen for TDP1 inhibitors) | Potency, µM (series often up to 46.2 µM), usual class: inhibitors | chicken DT40 Tdp1-/-;hTDP1 cells + 20 nM CPT, ATP luminescence, 48 h | hit rate 12% among 420,000; also: nearly all actives have a fitted effect of over 55% in size
#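 Chicken DT40 Tdp1-/- cells stably complemented with human TDP1 were seeded at 400 cells/well in medium containing 20 nM camptothecin, exposed to pin-transferred compounds, and grown at 37 °C for at least 48 hr. Viability was read as ATP luminescence.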
# HT1080NT lethal = kills 2HG-producing HT-1080-NT fibrosarcoma cells. HT-1080-NT fibrosarcoma viability, CellTiter-Glo ATP luminescence, 48 h. Potency, µM (titrated, usually from 46.1 µM), actives largely listed as cytotoxic. hit rate 1.6% among 360,000;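 also: NT is the 2HG producing partner of a matched IDH1 knockdown line; nearly all actives have a fitted effect of over 55% in size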
#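 HT-1080-NT fibrosarcoma cells (2HG-overproducing), 750 cells/well in RPMI with 5% FBS, dosed after 2 h and incubated 48 h at 37C. CellTiter-Glo luminescence normalized to DMSO and no-cell wells; concentration-response curves fitted and classed.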
# KB-3-1 tox = kills parental KB-3-1 adenocarcinoma cells | Potency, µM (titrated, usually from 46.1 µM), most hits filed as cytotoxic | hit rate 1.4% among 400,000 | KB-3-1 viability, CellTiter-Glo ATP luminescence, 72 h | AID 1347075; also: nearly all actives have a fitted effect of over 60% in size
#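 Parental KB-3-1 viability, qHTS format: 72 h compound exposure, 37 °C; CellTiter-Glo; media-only wells and DMSO plates as controls; concentration-effect fits on corrected data.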
# TDP1 cell noCPT = qHTS for Inhibitors of human tyrosyl-DNA phosphodiesterase 1 (TDP1): qHTS in cells in absence of CPT; DT40 Tdp1-/- hTDP1 cells, no CPT, ATP luminescence, 48 h; Potency, µM (titrated, usually from 46.2 µM), actives largely listed as inhibitors; hit rate 15% among 420,000; AID 686978, 2013; also: nearly all actives have a fitted effect of over 55% in size
#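 Compound effects on proliferation are scored in DT40 Tdp1-/-;hTDP1 cells in the absence of CPT. ATP levels (CellTiter-Glo luminescence) are recorded after a ≥48 hr, 37 °C incubation.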
# KB-V1 MDR tox = kills drug-selected multidrug resistant KB-V1 cells; AID 1347076; Potency, µM (series often up to 46.1 µM), actives largely listed as cytotoxic; KB-V1 MDR cells viability, CellTiter-Glo, 72 h; hit rate 3.4% among 400,000; also: nearly all actives have a fitted effect of over 60% in size
#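 Drug-selected KB-V1 cells, grown in DMEM lacking phenol red with 10% FBS, receive compound titrations; after three days at 37 degrees C, surviving cell ATP is quantified by CellTiter-Glo luminescence and responses normalized and curve-fitted.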
# HT1080 IDH1KD tx = kills HT-1080 cells with IDH1 knockdown; Potency, µM (series often up to 46.1 µM), most hits filed as cytotoxic; HT-1080 IDH1 knockdown viability, ATP luminescence, 48 h; AID 686971; hit rate 2% among 360,000
#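 CellTiter-Glo luminescence after 48 h compound exposure at 37 degrees C of IDH1-knockdown HT-1080 cells in 5% FBS RPMI. %Activity scaled between DMSO wells and cell-free media wells, with curves fitted and assigned curve classes.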
# A number is an active result; - = inactive; ? = inconclusive; . = no result shown; ! = not active in a repeat. Calls follow the shape of the dose curve; as a rule, active = well fitted curve in the direction sought with a large enough effect; inconclusive = small, poorly fitted or top-dose-only effect, or another doubt; inactive = no such curve, though single readings can be large; an effect the other way counts as inactive or inconclusive.
SMILES,DT40 TDP1 CPT,HT1080NT lethal,KB-3-1 tox,TDP1 cell noCPT,KB-V1 MDR tox,HT1080 IDH1KD tx
COc1ccc(NS(=O)(=O)c2ccc(NS(=O)(=O)c3ccc4c(c3)OCCO4)cc2)cc1,?,.,-,?,-,.
Cc1c(N2C(=O)/C(=C\C3CC=CCC3)SC2=S)c(=O)n(-c2ccccc2)n1C (stereo not given),?,?,-,?,-,18.4µM
CCOC(=O)CCC(=O)Nc1ccccc1C(N)=O,-,-,-,-,-,-
CCOC(=O)CN(C(=O)CN1CCC(n2nnc3cc(C)ccc32)CC1)c1ccccc1,?,-,-,?,-,-
CCOC(=O)C1CCN(c2cc3c(cc2NC(=O)c2ccc(Cl)cc2)n(C)c(=O)n3C)CC1,8.2µM,.,-,2.6µM,-,.
COc1cc2c(cc1OC)C1=C(C#N)CCC(=NC(=O)c3ccco3)N1CC2,-,-,?,-,?,-
COc1ccc(N(C(=O)c2ccc(Cl)cc2)S(=O)(=O)c2ccc(C)cc2)cc1,?,.,-,23.1µM,?,.
CNC(=S)N/N=C/c1c(C)nn(-c2ccccc2)c1Cl,-,?,-,-,?,8.9µM
Cn1cccc1C(=O)OCC(=O)NC(=O)c1ccc(Cl)cc1,-,-,-,-,?,-
Cc1cccc(C(=O)Nc2ccc(S(=O)(=O)N3CCOCC3)cc2C)c1,-,-,-,-,-,-
CCOC(=O)C1CCCN(C(=O)Cc2ccc(OC)c(OC)c2)CC1 (stereo not given),-,-,?,?,21µM,-
C#CCOCCOCCOCCNc1nc(N2CCN(C(=O)CCCCCCCCCCNC(=O)[C@H](CCCCN)n3cc(CCO)nn3)CC2)nc(N2CCN(C(=O)CCCCCCCCCCNC(=O)[C@H](CCCCN)n3cc(C[C@@H](C)CC)nn3)CC2)n1,?,?,-,?,-,?
OC[C@H]1O[C@@H]2O[C@H]3[C@H](O)[C@@H](O)[C@@H](O[C@H]4[C@H](O)[C@@H](O)[C@@H](O[C@H]5[C@H](O)[C@@H](O)[C@@H](O[C@H]6[C@H](O)[C@@H](O)[C@@H](O[C@H]7[C@H](O)[C@@H](O)[C@@H](O[C@H]8[C@H](O)[C@@H](O)[C@@H](O[C@H]1[C@H](O)[C@H]2O)O[C@@H]8CO)O[C@@H]7CO)O[C@@H]6CO)O[C@@H]5CO)O[C@@H]4CO)O[C@@H]3CO,-,.,.,-,.,.
O=C(CSc1nnc(COc2ccc(Cl)cc2)o1)N1CCCCC1,-,-,-,?,?,-
CCc1ccc(-c2cc(C)no2)cc1S(=O)(=O)Nc1ccc(Cl)cn1,?,-,-,-,-,-
O=C(Nc1nnc(C23CC4CC(CC(C4)C2)C3)s1)c1ccco1,-,-,-,-,-,-
Cc1cc(NCc2ccccc2Cl)n2cnnc2n1,11.6µM,.,.,9.2µM,.,.
CCC(NC(=O)Nc1cc(OC)ccc1OC)c1c(-n2cccc2)sc2c1CCN(CC)C2 (stereo not given),?,.,.,23µM,.,.
O=C1C=C(c2ccccc2)OC2(CCCC2)O1,-,-,-,-,-,-
C[C@@H](O)C1NC(=O)[C@H](CCCCN)NC(=O)c2cc([N+](=O)[O-])cc(I)c2OCC[C@@H](C(N)=O)NC1=O (stereo not given in full),-,-,-,-,-,-
COc1ccc2[nH]cc(CCCN3C(=O)c4ccccc4C3=O)c2c1,-,-,-,-,23µM,-
Cc1ccccc1CS(=O)(=O)Cc1ccc(C(=O)NCCc2ccc(Cl)cc2)o1,20.6µM,.,-,?,-,.
O=C(NC1=NCCS1)c1cc(-c2cccc(Br)c2)nc2ccccc12,-,-,?,?,15µM,-
Cc1ccc(Cn2c(CN3CCC(C(=O)NCc4ccccc4C)CC3)cc3ccccc32)cc1,21µM,.,-,16µM,-,.
COc1ccc(NS(=O)(=O)c2cccc(N/C(=N\S(=O)(=O)c3ccccc3)c3ccc(F)cc3)c2)cc1,20.6µM,?,-,?,-,?
SMILES,DT40 TDP1 CPT,HT1080NT lethal,KB-3-1 tox,TDP1 cell noCPT,KB-V1 MDR tox,HT1080 IDH1KD tx
CCOc1ccccc1NC(=O)C1CCCN(S(=O)(=O)c2cccs2)C1 (stereo not given),23.1µM,.,-,23.1µM,-,.
CCN(CC)CCNc1nc(-n2nc(C)cc2C)nc2sc3c(c12)CC(C)(C)OC3,?,?,?,10µM,?,?
COc1ccc2cc(CNc3ccc(C)cc3)c(=O)n(CC(=O)Nc3cccc(C(F)(F)F)c3)c2c1,.,.,-,.,-,.
CN(C(=O)c1cccc(Nc2ccc(-c3ccc4c(c3)OCCO4)nn2)c1)C1CCCCC1,23µM,?,?,23µM,?,15µM
COc1ccc(C)cc1Nc1nc(C)nc2sc(C)cc12,?,?,?,20.6µM,?,-
CCOC(=O)c1c(C)oc2ccc(NS(=O)(=O)c3ccc4c5c(cccc35)C(=O)N4)cc12,?,?,?,?,-,?
COc1ccccc1Cn1c(C)c(C(=O)NCc2ccc(C#N)cc2)sc1=O,?,-,-,?,16µM,-
Cc1ccc(C(=O)NCC(=O)Nc2ncccc2C)s1,-,-,-,-,-,-
COc1cccc(C(=O)Nc2ccc3c(c2)CCCN3C(=O)c2cccs2)c1OC,16µM,?,9.2µM!,13µM,?,?
C=CC[N+]1(CC(=O)NCc2ccc(NC(C)=O)cc2)CCOCC1,-,-,-,-,-,-
Cc1cc(C)c2nc(NNC(=O)c3ccc(S(=O)(=O)N4CC(C)CC(C)C4)cc3)sc2c1 (stereo not given),5.8µM,?,-,5.8µM,-,12µM
COC(=O)C(C(=O)OC)C(C[N+](=O)[O-])c1ccc(OC)c(OC)c1 (stereo not given),-,-,-,?,-,-
O=c1nc(N/N=C/c2ccccn2)cn[nH]1,5.17µM,?,?,5.17µM,-,?
Cc1ccc(S(=O)(=O)Nc2nc(C)c(NC(=O)Nc3ccc(Cl)cc3Cl)s2)cc1,-,-,-,-,-,-
COc1cc2c(NC3CCN(C)CC3)nc(N3CCCN(C)CC3)nc2cc1OCCCCCC(N)=O,-,-,.,?,.,-
COc1ccc(CC(=O)Nc2cc(S(C)(=O)=O)ccc2Cl)cc1S(=O)(=O)N1CCOCC1,-,-,-,-,-,-
CC1CCCCN1C(=O)CSc1nnc(-c2ccc(Cl)s2)o1 (stereo not given),?,-,-,29µM,-,-
COc1ccc(NC(=O)c2cc(S(=O)(=O)N3CCOCC3)ccc2C)cc1S(=O)(=O)N1CCOCC1,-,-,-,-,?,-
CC(C)OCCCNC(=O)CCCn1c(SCC(N)=O)nc2c(sc3ccccc32)c1=O,?,.,.,-,.,.
Cc1ccc(CNC(=O)CCSCc2cccc(F)c2)cc1,-,-,-,-,-,-
O=C(CCCN1C(=O)/C(=C/c2ccccc2)SC1=S)N1CCOCC1,?,-,?,?,?,-
Oc1ccc(-c2csc(-c3cccnc3)n2)cc1O,18.4µM,?,?,23.1µM,?,-
O=c1[nH]c(Cc2ccc(F)cc2)nc2scc(-c3ccc(F)cc3)c12,13µM,-,?,25.9µM,?,-
